Among the test systems are MOLT-4 leukemia; SR leukemia; RPMI-8226 leukemia; OVCAR-8 ovarian; OVCAR-5 ovarian; OVCAR-4 ovarian; SK-OV-3 ovarian; IGROV1 ovarian; OVCAR-3 ovarian; HS 578T breast; NCI/ADR-RES ovarian; T-47D breast; BT-549 breast; MDA-MB-435 melanoma; SW-620 colon; MCF7 breast; HCT-116 colon; HCC-2998 colon; KM12 colon.
Common to all, as to experiment: NCI-60 one-dose screen, 48 h (100 = growth as untreated, 0 = no growth, -100 = all killed)
Conditions in all cases: 10 µM unless noted

The structures appear in SMILES notation. Compounds without any hit were thinned out: in the full panel of roughly 83,000, 20% have a hit.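 Plates (96-well) were seeded with cells, treated with compound at one concentration, and incubated for 48 hours before percent growth was determined.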 A number with no mark means an inactive call. Calls of active or inactive are those of the source. Rule for the calls: active = growth percent below 10; inactive = the rest.

Results on eight molecules are retold here after PubChem BioAssay (NCI).

Consider `CC[C@H](C)[C@H](NC(=O)C12C3C4C1C1C2C3C41NC(C)=O)C(=O)N(C)[C@H](C[C@@H](OC(C)=O)c1nc(C(=O)N[C@@H](Cc2ccccc2)C[C@H](C)C(=O)OC)cs1)C(C)C` (some centres not stated), for which the growth in the assay with MOLT-4 leukemia was 17.7%; in the assay with SR leukemia, 16.6%; with RPMI-8226 leukemia it was 2.37% (active); with OVCAR-8 ovarian, 17%; in the assay with OVCAR-5 ovarian, 47.8%; with OVCAR-4 ovarian, 38.7%. The growth in the assay on SK-OV-3 ovarian is 48.5%; in the assay with IGROV1 ovarian, 31.1%; in the assay with OVCAR-3 ovarian, -33.8% (active); in the assay on HS 578T breast, 18.6%; in the assay with NCI/ADR-RES ovarian, 89.7%; with T-47D breast, 70.1%. Besides, the growth is 5.96% (active) in the assay with BT-549 breast; -32.9% (active) in the assay on MDA-MB-435 melanoma; 21% with SW-620 colon; 15.2% in the assay on MCF7 breast; 6.15% (active) in the assay with HCT-116 colon; 24.1% in the assay with HCC-2998 colon. Also, the growth in the assay with KM12 colon is 14.8%.
On to `C[n+]1c(/C=C/c2ccc(N(CCCl)CCCl)cc2)sc2ccccc21`, for which the growth with MOLT-4 leukemia is 36.8%; with SR leukemia, 19.7%; in the assay on RPMI-8226 leukemia, 27.5%; in the assay with OVCAR-8 ovarian, 30%; in the assay on OVCAR-5 ovarian, 103%; in the assay on OVCAR-4 ovarian, 72.9%. Besides, the growth in the assay on SK-OV-3 ovarian was 55.1%; in the assay with IGROV1 ovarian, 75%; in the assay on OVCAR-3 ovarian, 25.5%; in the assay on HS 578T breast, 98.8%; in the assay on NCI/ADR-RES ovarian, 102%; with T-47D breast, 16.8%. The growth in the assay with BT-549 breast was 64.3%; with MDA-MB-435 melanoma it was 76.1%; with SW-620 colon, 23.1%; in the assay on MCF7 breast, 27.3%; in the assay on HCT-116 colon it was 48.4%; with HCC-2998 colon, 84.4%. Besides, in the assay on KM12 colon, the growth was 74.8%.
On to `CN(C)C1C(=O)C(C(N)=O)=C(O)C2(O)C(=O)C3=C(O)c4c(O)cccc4C(C)(O)C3CC12.[Cl][Sb]([Cl])[Cl]` (configuration not stated), for which the growth in the assay on MOLT-4 leukemia was 36.9%; in the assay with SR leukemia, 19.2%; in the assay on RPMI-8226 leukemia, 15.4%; with OVCAR-8 ovarian, 21.3%; with OVCAR-5 ovarian, 143%; in the assay with OVCAR-4 ovarian, 44.2%. Besides, the growth in the assay on SK-OV-3 ovarian is 76.9%; in the assay with IGROV1 ovarian, 45.1%; in the assay with OVCAR-3 ovarian, 38%; with HS 578T breast, 31.7%; in the assay with NCI/ADR-RES ovarian it was 56.9%; with T-47D breast, 60.3%. Moreover, the growth is 15.5% with BT-549 breast; 24.1% in the assay on MDA-MB-435 melanoma; 34.7% in the assay with SW-620 colon; 57.6% with MCF7 breast; 11.9% in the assay on HCT-116 colon; 39.6% with HCC-2998 colon. Further, the growth in the assay with KM12 colon is 45.9%.
Turning to `CCCC(C)C1(CC)C(=O)NC(=O)N(C)C1=O` (configuration not stated), the growth in the assay on MOLT-4 leukemia is 101%; in the assay on SR leukemia it was 95%; in the assay with RPMI-8226 leukemia it was 103%; in the assay on OVCAR-8 ovarian, 98.8%; in the assay on OVCAR-5 ovarian, 109%; with OVCAR-4 ovarian, 108%. In addition, the growth in the assay on SK-OV-3 ovarian is 89.3%; in the assay with IGROV1 ovarian, 96.6%; in the assay with OVCAR-3 ovarian it was 108%; in the assay on HS 578T breast it was 99.4%; with NCI/ADR-RES ovarian, 104%; in the assay on T-47D breast, 87%. The growth was 105% in the assay on BT-549 breast; 97.9% in the assay on MDA-MB-435 melanoma; 101% with SW-620 colon; 103% with MCF7 breast; 114% in the assay with HCT-116 colon; 97.9% with HCC-2998 colon. Further, the growth in the assay on KM12 colon is 110%.
Consider `COc1ccc2c(c1)c(-c1nc(-c3cn(C)c4ncccc34)cs1)cn2CCN1CCOCC1`, for which the growth in the assay with MOLT-4 leukemia is 33.5%; with SR leukemia it was 39.1%; in the assay on RPMI-8226 leukemia, 13.3%; with OVCAR-8 ovarian it was 29.2%; with OVCAR-5 ovarian it was 78.2%; in the assay on OVCAR-4 ovarian, 42%. The growth in the assay on SK-OV-3 ovarian is 85.1%; with IGROV1 ovarian, 28.7%; in the assay on OVCAR-3 ovarian it was 47.9%; in the assay on HS 578T breast it was 31.4%; in the assay with NCI/ADR-RES ovarian it was 30.6%; with T-47D breast, 20%. Besides, the growth in the assay on BT-549 breast is 54.7%; in the assay with MDA-MB-435 melanoma it was 72.9%; in the assay on SW-620 colon, 55.8%; with MCF7 breast, 13.5%; in the assay on HCT-116 colon it was 34.4%; in the assay on HCC-2998 colon, 95.6%. The growth with KM12 colon is 22.7%.
With `C[S+]1C=Cc2ccccc2C1c1ccc(Cl)cc1` (configuration not stated), the growth in the assay with MOLT-4 leukemia was 85.7%; in the assay on SR leukemia, 93.4%; in the assay on RPMI-8226 leukemia, 40.8%; with OVCAR-8 ovarian it was 95.2%; in the assay on OVCAR-5 ovarian it was 118%; in the assay with OVCAR-4 ovarian, 66.5%. The growth with SK-OV-3 ovarian was 116%; in the assay on IGROV1 ovarian, -85.2% (active); with OVCAR-3 ovarian it was 89.8%; in the assay on HS 578T breast, 77.7%; in the assay on NCI/ADR-RES ovarian it was 101%; in the assay with T-47D breast it was 89.9%. Further, the growth in the assay with BT-549 breast was 85.6%; with MDA-MB-435 melanoma, 75%; in the assay with SW-620 colon, 112%; in the assay with MCF7 breast, 84.5%; in the assay with HCT-116 colon, 81.6%; with HCC-2998 colon, 103%. Besides, in the assay with KM12 colon, the growth is 1.91% (active).
Consider `O=[N+]([O-])/C=C\c1ccc(Cl)c(Cl)c1`, for which the growth was 37.1% in the assay with MOLT-4 leukemia; 7.87% (active) in the assay with SR leukemia; -2.51% (active) in the assay with RPMI-8226 leukemia; 66.1% in the assay with OVCAR-8 ovarian; 106% in the assay with OVCAR-5 ovarian; 84.4% in the assay on OVCAR-4 ovarian. Moreover, the growth was 96.4% with SK-OV-3 ovarian; 92.7% with IGROV1 ovarian; 44.6% in the assay on OVCAR-3 ovarian; 17% in the assay with HS 578T breast; 101% with NCI/ADR-RES ovarian; 38.3% in the assay with T-47D breast. Also, the growth in the assay on BT-549 breast is 4.99% (active); in the assay with MDA-MB-435 melanoma it was -26.3% (active); in the assay with SW-620 colon it was -6.79% (active); in the assay on MCF7 breast, -32.4% (active); in the assay on HCT-116 colon, -52.8% (active); with HCC-2998 colon it was 64.1%. In addition, the growth in the assay with KM12 colon is 43.6%.
Regarding `O=C(O)C1C(C(=O)O)C2(Cl)C(Cl)=C(Cl)C1(Cl)C2(Cl)Cl.[Hg]` (configuration not stated), the growth was 72.6% in the assay on MOLT-4 leukemia; 60.6% in the assay on SR leukemia; 84% in the assay on RPMI-8226 leukemia; 106% with OVCAR-8 ovarian; 106% with OVCAR-5 ovarian; 108% in the assay on OVCAR-4 ovarian. Besides, the growth with SK-OV-3 ovarian was 120%; with IGROV1 ovarian, 74.8%; with OVCAR-3 ovarian, 39.8%; with HS 578T breast, 102%; with NCI/ADR-RES ovarian, 102%; in the assay with T-47D breast it was 58%. Moreover, the growth in the assay on BT-549 breast was 88.1%; in the assay with MDA-MB-435 melanoma, 99.7%; in the assay on SW-620 colon, 86.7%; with MCF7 breast it was 52.2%; in the assay on HCT-116 colon, 90.4%; with HCC-2998 colon it was 116%. In addition, the growth in the assay on KM12 colon is 96.7%.
